miR-21 act: qHTS Assay for Modulators of miRNAs and/orActivators of miR-21. 340,000 tested, under 10 active. HeLa miR-21 FLuc reporter, luciferase, 48 h. Potency, µM (series often up to 38.3 µM), actives largely listed as activators;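 also: miR-21 action dims this reporter so a rising signal means less miR-21 action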
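HeLa cells stably expressing CMV-driven firefly luciferase with a downstream miR-21 binding sequence, endogenously expressing miR-21, were treated with titrations (up to about 40uM final) for 48 hours at 37 degree Celsius. Luciferase luminescence was read after lysis.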
Nrf2 block: Nrf2 qHTS screen for inhibitors; A549 ARE-Fluc reporter, luciferase luminescence, 18-24 h; Potency, µM (top dose mostly 46 µM), usual class: inhibitors; AID 504444, 2011; 360,000 compounds, 2.1% hits; also: nearly all actives have a fitted effect of over 60% in size
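Nrf2 activity is the BugLite luminescence, read 15 min after reagent at room temperature, following CellTiter-Fluor cytotoxicity readout (30 min, 37C). Compound titrations were applied for 18-24 h to 5000 A549 ARE_Fluc cells/well in 5% FBS OPTI-MEM.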
IL-2 act: qHTS of IL-2 Activators. AID 652025, 2013. IL-2 activation reporter assay, cell-based qHTS; stimulated with anti-CD3/CD4/CD28 beads; in transgenic mouse T cells. 360,000 compounds, 0.065% hits. activation, % (series mostly up to about 46 µM); in the data active = activation above about 50%; inconclusive = mostly about 30% to 49%
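Unstimulated transgenic mouse T cells; 60-min compound exposure; bead-based TCR/CD4/CD28 stimulation; 18 h culture, 37 degrees C; dual fluorescence (EGFP, DsRed) plate cytometry.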
Nrf2 ARE act: qHTS of Nrf2 Activators. AREc32 ARE-luciferase reporter (MCF7-derived line), luminescence, 24 h. Potency, µM (titrated, usually from 46.1 µM), usual class: activators. 410,000 compounds, 0.31% hits. AID 624171, 2012; also: nearly all actives have a fitted effect of over 65% in size
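Nrf2 activation is followed as ARE-luciferase induction in the AREc32 line after one day of compound treatment; luminescence is read with Steady-Glo.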
ClpP mod: qHTS Assay for Activators of ClpP | ATP-dependent Clp protease proteolytic subunit (Bacillus subtilis (strain 168)), P80244 | purified B. subtilis ClpP, FRET peptide cleavage, 20 min | Potency, µM (top dose mostly 57.5 µM) | 340,000 compounds, 1.9% hits | AID 651965, 2013; active = well fitted falling curve with a large enough effect; inconclusive = small, poorly fitted or top-dose-only effect; inactive = no such curve, though single readings can be large or run the other way; also: the source files actives as falling curves though it sought activators and does not explain the sign; nearly all actives have a fitted effect of over 65% in size
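Purified B. subtilis ClpP, 10 microg/mL final in Tris/HCl pH8 with KCl, BSA, glycerol and Tween-20, cleaved an Abz/nitrotyrosine-quenched decapeptide. Fluorescence (ex 320, em 430) was read at 0 and 20 min at room temperature. Delta was normalized to 5.8 microM ADEP and DMSO/no-enzyme controls.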
A549 tox: Nrf2 qHTS screen for inhibitors: counterscreen for cytotoxicity. 390,000 compounds, 0.16% hits. A549 ARE-Fluc cells, CellTiter-Fluor viability, 18-24 h. Potency, µM (highest dose often 46 µM), most hits filed as inhibitors
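A549 ARE_Fluc cells in 5% FBS OPTI-MEM were exposed to compounds in concentration-response for 18-24 h at 37 deg C. Viability was read by CellTiter-Fluor fluorescence (Ex 405/Em 525) after 30 min, before the luciferase read.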
Each line names hits and unclear results; the compound was inactive in the other large screens. In the library only some 3.7% were active in any assay of this set; here they are far more common. Unless noted, calls follow the shape of the dose curve; as a rule, active = well fitted curve in the direction sought with a large enough effect; inconclusive = small, poorly fitted or top-dose-only effect, or another doubt; inactive = no such curve, though single readings can be large; an effect the other way counts as inactive or inconclusive.

CCCC1=Nc2cc(C(=O)NCCCOC(C)C)ccc2Sc2ccccc21	Nrf2 block 8.2µM, A549 tox inconclusive
O=[N+]([O-])c1ccc(NN=Cc2ccccc2O)nc1	Nrf2 block inconclusive, A549 tox inconclusive (no result: miR-21 act)
O=c1c2sc3ccccc3c2n(Cc2cccc(C(F)(F)F)c2)c(=O)n1Cc1ccc(F)cc1	ClpP mod inconclusive (no result: IL-2 act)
CCCCn1c(=O)n(C)c(=O)c2c3c(sc21)COC(C)(C)C3	ClpP mod 28.2µM (no result: Nrf2 block)
CCCCNc1ncnc2oc(-c3ccco3)c(-c3ccco3)c12	Nrf2 block 20.6µM (no result: miR-21 act, IL-2 act, Nrf2 ARE act)
CN(C)c1ccc(/C=N/NC(=O)COc2ccccc2)cc1	none (no result: ClpP mod)
Cc1cc(Nc2cccc(C(F)(F)F)c2)nc2ccc(NC(=O)c3cccnc3)cc12	miR-21 act inconclusive, Nrf2 block 21µM, A549 tox inconclusive (no result: IL-2 act)
COc1cc(OC)c(NS(=O)(=O)c2cc3c(cc2C)NC(=O)CO3)cc1Cl	none (no result: IL-2 act)
CCNC(=S)N(CCc1c(C)[nH]c2ccc(Cl)cc12)Cc1ccco1	miR-21 act inconclusive, Nrf2 block 21µM, A549 tox inconclusive
CCOCCCn1c(=N)c(C(=O)NC2CCCCC2)cc2c(=O)n3ccccc3nc21	none (no result: IL-2 act)
Cc1oncc1-c1cn2ccccc2n1	ClpP mod 25µM
C=CCNc1nc(NCCOc2ccccc2Cl)c2sc(-c3ccccc3)cc2n1	ClpP mod 28µM (no result: miR-21 act, Nrf2 block, A549 tox)
COc1cccc(N2CCN(S(=O)(=O)c3cc4c(cc3C)N(C)CCO4)CC2)c1	Nrf2 block inconclusive, ClpP mod inconclusive
CNC(=O)Cn1cc(S(=O)(=O)Cc2ccccc2F)c2ccccc21	Nrf2 block inconclusive (no result: IL-2 act)
COC(=O)c1ccccc1NC1CC(=O)N(c2c(C)cccc2C)C1=O (stereo unspecified)	ClpP mod 8.91µM
COc1cc2c(c3ccccc13)CCCC2=O	ClpP mod 28.2µM (no result: miR-21 act)
Cc1ccc(-c2cn3ccc(C)cc3n2)cc1	miR-21 act inconclusive, Nrf2 block inconclusive (no result: IL-2 act)
CC(=O)N1CCCc2cc(S(=O)(=O)N(C)CC(=O)Nc3ccc(F)c(Cl)c3)ccc21	miR-21 act inconclusive (no result: Nrf2 block, IL-2 act)
Oc1cccc(C=NNc2ccccn2)c1	Nrf2 ARE act 13µM (no result: miR-21 act)
CC(=O)N1N=C(c2ccc(NS(=O)(=O)c3ccccc3)cc2)CC1c1ccco1 (stereo unspecified)	none (no result: miR-21 act)
COc1ccc(-c2nc3sc(CCNS(=O)(=O)c4c(C)cc(C)cc4C)c(C)n3n2)cc1	none (no result: Nrf2 block, IL-2 act)
O=C(Nc1ccc(N2CCOCC2)cc1)c1cccc(S(=O)(=O)N2CCCCC2)c1	Nrf2 block 20.6µM
Cc1ccc(Cl)cc1N1CCN(C(=O)c2cc(S(=O)(=O)N3CCCC3)c[nH]2)CC1	miR-21 act inconclusive (no result: IL-2 act)
CCC(=O)Oc1ccc2c(C)cc(=O)oc2c1C	none
CCCC1=Nc2cc(C(=O)NC3CCCC3)ccc2Sc2ccc(C)cc21	miR-21 act inconclusive, Nrf2 block inconclusive (no result: IL-2 act)
Cn1cc([C@@H]2C[C@H]3CN(Cc4cccc(Cl)c4)C(=O)[C@]34CCCN24)c(-c2ccccc2)n1	Nrf2 block 21µM, A549 tox inconclusive (no result: ClpP mod)
COc1ccc(C)cc1NC(=O)C(OC(=O)c1cnc(C)cn1)c1ccccc1 (stereo unspecified)	none (no result: miR-21 act)
O=C(Cc1ccccc1)N1CCN(c2ccc([N+](=O)[O-])cc2)CC1	Nrf2 block 26µM
Cc1ccc(NS(=O)(=O)c2cc3c(cc2Cl)CCC(=O)N3)cc1Cl	none (no result: miR-21 act, IL-2 act, Nrf2 ARE act, ClpP mod)
CCN(CC)CCOC(=O)c1ccc(NC(=O)Cn2ncc3c2-c2cc(C)ccc2OC3)cc1	none (no result: IL-2 act)
COc1ccc(-c2c(-c3ccc(C#N)cc3)oc(=O)c3cc(OC)c(OC)cc23)cc1	none (no result: miR-21 act)
O=C(CCl)Nc1cccc2ncccc12	miR-21 act inconclusive, Nrf2 block 16µM, Nrf2 ARE act inconclusive, A549 tox 23µM
CC1=Nc2cc(C(=O)NCCCOC(C)C)ccc2Sc2ccc(C)cc21	Nrf2 block 23µM (no result: ClpP mod)
Cc1cccc(-c2c3c(=O)n(C)c(=O)n(C)c3c3cnc4ccccc4n23)c1	none (no result: IL-2 act)
Oc1c(C=Nc2ccccc2)sc(=S)n1Cc1ccccc1	Nrf2 block inconclusive, IL-2 act 71.4 (no result: ClpP mod)
CC1CCCCN1c1cc2c(cc1F)c(=O)c(S(=O)(=O)c1ccccc1)cn2Cc1ccccc1 (stereo unspecified)	Nrf2 block inconclusive, ClpP mod 15.8µM (no result: IL-2 act)
CSc1ccccc1-c1nnc(-c2ccc(C)cc2)o1	none (no result: Nrf2 block)
Cc1cccc(S(=O)(=O)N2CCN(S(=O)(=O)c3ccc4c(c3)OCCO4)CC2)c1	none (no result: miR-21 act, IL-2 act, Nrf2 ARE act, ClpP mod)
O=C(c1cc([N+](=O)[O-])ccc1Cl)N1CCN(c2ccc(F)cc2)CC1	none
COc1ccc(NS(=O)(=O)c2ccc3oc(SC)nc3c2)cc1	Nrf2 block 21µM (no result: ClpP mod)
CC1CCN(S(=O)(=O)c2ccc(C(=O)Nc3nnc(C4CC4)o3)cc2)CC1	Nrf2 block 12µM, A549 tox inconclusive
O=C1NC(=Nc2ccccc2)S/C1=C\C=C\c1ccco1	Nrf2 ARE act 7.08µM, A549 tox inconclusive
CC1=C(C(=O)Nc2ccc(C)cc2C)C(c2cc(Br)ccc2F)n2ncc(C(=O)Nc3ccc(C)cc3)c2N1 (stereo unspecified)	ClpP mod 20µM (no result: IL-2 act)
CC(Sc1nc2ccccc2c(=O)n1C)C(=O)N(C)C1CCCCC1 (stereo unspecified)	Nrf2 block 18.4µM (no result: miR-21 act)
COc1ccc(-c2cn3c(n2)sc2cc(C(=O)NC4CCCCCC4)ccc23)cc1	none (no result: IL-2 act)
Clc1ccc2c(c1)C1OCCC1C(c1ccco1)N2 (stereo unspecified)	Nrf2 ARE act 5.62µM, ClpP mod inconclusive
CC(C)(C)C(=O)Nc1cccc(-c2nc3ccccc3[nH]2)c1	ClpP mod inconclusive
CCOC(=O)N1CCC(NC(=O)c2ccc3c(c2)N=C(CC)c2cc(C)ccc2S3)CC1	Nrf2 block 23µM
CC(CNC(=O)c1cc(COc2ccc3ncccc3c2)on1)c1ccccc1 (stereo unspecified)	Nrf2 block 15µM
CN1CCCCCC1=Nc1ccc([N+](=O)[O-])cc1	ClpP mod 11.2µM (no result: miR-21 act)
COc1ccc(C2CC(C(F)(F)F)n3nc(C(=O)N(C)Cc4cn(C)nc4C)c(Cl)c3N2)cc1 (stereo unspecified)	Nrf2 block inconclusive
